{"source": "the supplement of paper PMC9844399", "note": "Where a name gives a salt, the structure may show the parent alone.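 Also: High-content confocal imaging of branched-DNA amplified FISH in 384-well plates, Hoechst-defined nuclei, score is well value minus plate DMSO median over DMSO robust SD, four wells per compound.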", "data": [{"tested_on": "HeLa", "test": "MALAT1 nuclear FISH intensity, robust Z-score vs DMSO; higher = more nuclear MALAT1 lncRNA, active = -3 or less", "details": "10 µM; 6 h", "values": [{"compound": "COc1cc(C(=O)NCc2ccc(OCCN(C)C)cc2)cc(OC)c1OC", "MALAT1 nuclear FISH intensity": "0.229 (inactive)"}, {"compound": "O=C(O)CCCCC(=O)O", "note": "[Adipic acid]", "MALAT1 nuclear FISH intensity": "0.488 (inactive)"}, {"compound": "CCOc1ccccc1OCCN[C@H](C)Cc1ccc(OC)c(S(N)(=O)=O)c1", "MALAT1 nuclear FISH intensity": "-1.94 (inactive)"}, {"compound": "OC[C@H]1O[C@H](O[C@H]2O[C@H](CO)[C@@H](O)[C@H](O)[C@H]2O)[C@H](O)[C@@H](O)[C@@H]1O", "note": "[Trehalose]", "MALAT1 nuclear FISH intensity": "-1.08 (inactive)"}, {"compound": "N=C(N)NC(=O)c1nc(Cl)c(N)nc1N", "note": "[Amiloride hydrochloride hydrate]", "MALAT1 nuclear FISH intensity": "-2.13 (inactive)"}, {"compound": "NS(=O)(=O)Cc1noc2ccccc12", "note": "[Zonisamide]", "MALAT1 nuclear FISH intensity": "-1.25 (inactive)"}, {"compound": "O=C(O)/C(S)=C/c1ccc(I)cc1", "MALAT1 nuclear FISH intensity": "1.13 (inactive)"}, {"compound": "COc1c(N2C[C@@H]3CCCN[C@@H]3C2)c(F)cc2c(=O)c(C(=O)O)cn(C3CC3)c12", "MALAT1 nuclear FISH intensity": "-0.819 (inactive)"}, {"compound": "CCCCC[C@H](O)/C=C/[C@H]1C(=O)C=C[C@@H]1C/C=C\\CCCC(=O)O", "note": "[Prostaglandin J2]", "MALAT1 nuclear FISH intensity": "-0.999 (inactive)"}, {"compound": "CN(CCOc1ccc(NS(C)(=O)=O)cc1)CCc1ccc(NS(C)(=O)=O)cc1", "note": "[Dofetilide]", "MALAT1 nuclear FISH intensity": "1.23 (inactive)"}, {"compound": "CC/C(=C(/CC)c1ccc(O)cc1)c1ccc(O)cc1", "note": "[Diethylstilbestrol]", "MALAT1 nuclear FISH intensity": "-0.534 (inactive)"}, {"compound": "C[C@]12CCC3=C4CCC(=O)C=C4CC[C@H]3[C@@H]1CC[C@@]2(O)CC#N", "note": "[Dienogest]", "MALAT1 nuclear FISH intensity": "1.46 (inactive)"}, {"compound": "C#CCCCCCCCCCCCCCCCC(=O)O", "note": "[17-Octadecynoic acid]", "MALAT1 nuclear FISH intensity": "-0.883 (inactive)"}, {"compound": "CC(C)COCC(CN(Cc1ccccc1)c1ccccc1)N1CCCC1", "note": "(centres undefined)", "MALAT1 nuclear FISH intensity": "-0.503 (inactive)"}, {"compound": "CCOC(=O)C(C)(C)Oc1ccc(Cl)cc1", "note": "[Clofibrate]", "MALAT1 nuclear FISH intensity": "0.229 (inactive)"}, {"compound": "CC1(C)O[C@@H]2C[C@H]3[C@@H]4C[C@H](F)C5=CC(=O)C=C[C@]5(C)[C@@]4(F)[C@@H](O)C[C@]3(C)[C@]2(C(=O)CO)O1", "note": "[Fluocinolone Acetonide]", "MALAT1 nuclear FISH intensity": "0.847 (inactive)"}, {"compound": "COC(C)(C)CCCC(C)C/C=C/C(C)=C/C(=O)O", "note": "(centres undefined) [Methoprene acid]", "MALAT1 nuclear FISH intensity": "0.292 (inactive)"}, {"compound": "Nc1nc(NC2CC2)c2ncn([C@H]3C=C[C@@H](CO)C3)c2n1", "note": "[Abacavir Sulfate]", "MALAT1 nuclear FISH intensity": "0.552 (inactive)"}, {"compound": "CC(=O)N[C@H]1[C@H]([C@H](O)[C@H](O)CO)OC(C(=O)O)=C[C@@H]1NC(=N)N", "note": "[Zanamivir]", "MALAT1 nuclear FISH intensity": "0.223 (inactive)"}, {"compound": "OCCN(CCO)c1nc(N2CCCCC2)c2nc(N(CCO)CCO)nc(N3CCCCC3)c2n1", "note": "[Dipyridamole]", "MALAT1 nuclear FISH intensity": "-0.77 (inactive)"}, {"compound": "CO[C@@H]1[C@H](N(C)C(=O)c2ccccc2)C[C@H]2O[C@]1(C)n1c3ccccc3c3c4c(c5c6ccccc6n2c5c31)C(=O)NC4", "note": "[PKC-412 (Midostaurin)]", "MALAT1 nuclear FISH intensity": "0.39 (inactive)"}, {"compound": "COc1cc(Br)c(Nc2nc(-c3c(C)nc4ncccn34)cs2)c(Br)c1", "MALAT1 nuclear FISH intensity": "4.09 (inactive)"}, {"compound": "CCCCCCNC(=O)n1cc(F)c(=O)[nH]c1=O", "note": "[Carmofur]", "MALAT1 nuclear FISH intensity": "-0.327 (inactive)"}, {"compound": "Nc1ncnc2c1ncn2C1CCCO1", "note": "(centres undefined)", "MALAT1 nuclear FISH intensity": "-1.6 (inactive)"}, {"compound": "COC1=CC(=O)C[C@@H](C)[C@]12Oc1c(Cl)c(OC)cc(OC)c1C2=O", "note": "[(+)-Griseofulvin]", "MALAT1 nuclear FISH intensity": "-1.05 (inactive)"}, {"compound": "NC(N)=Nc1nc(CSCC/C(N)=N/S(N)(=O)=O)cs1", "note": "[Famotidine]", "MALAT1 nuclear FISH intensity": "-0.447 (inactive)"}, {"compound": "O=C(Nc1ccc([N+](=O)[O-])cc1Cl)c1cc(Cl)ccc1O", "note": "[Niclosamide]", "MALAT1 nuclear FISH intensity": "-5.91 (active)"}, {"compound": "CCc1nc(N)nc(N)c1-c1ccc(Cl)cc1", "note": "[Pyrimethamine]", "MALAT1 nuclear FISH intensity": "-0.304 (inactive)"}, {"compound": "C[C@H]1CC[C@@]2(OC1)O[C@H]1C[C@H]3[C@@H]4CC[C@@H]5C[C@@H](O[C@@H]6O[C@H](CO)[C@H](O)[C@H](O)[C@H]6O[C@@H]6O[C@H](CO)[C@@H](O)[C@H](O)[C@H]6O)CC[C@]5(C)[C@H]4CC[C@]3(C)[C@H]1[C@@H]2C", "note": "[Timosaponin A-III]", "MALAT1 nuclear FISH intensity": "-0.716 (inactive)"}, {"compound": "CO[C@@]12[C@H](COC(N)=O)C3=C(C(=O)C(C)=C(N)C3=O)N1C[C@@H]1N[C@@H]12", "note": "[Mitomycin C]", "MALAT1 nuclear FISH intensity": "0.475 (inactive)"}, {"compound": "CCCCC[C@H](O)/C=C/C1=C(CCCCCCC(=O)O)C(=O)CC1", "note": "[Prostaglandin B1]", "MALAT1 nuclear FISH intensity": "-0.084 (inactive)"}, {"compound": "C[N+]1(C)[C@@H]2CC[C@H]1C[C@@H](OC(=O)C(O)c1ccccc1)C2", "note": "(some centres undefined) [Homatropine Methylbromide]", "MALAT1 nuclear FISH intensity": "-1.08 (inactive)"}, {"compound": "CCCC(=O)Nc1ncnc2c1ncn2[C@@H]1O[C@@H]2COP(=O)(O)O[C@H]2[C@H]1OC(=O)CCC", "note": "[Dibutyrylcyclic AMP]", "MALAT1 nuclear FISH intensity": "-0.304 (inactive)"}, {"compound": "CC(=O)CCCCn1c(=O)c2c(ncn2C)n(C)c1=O", "note": "[Pentoxifylline]", "MALAT1 nuclear FISH intensity": "0.23 (inactive)"}, {"compound": "CCCCCCCCCCCCC(O)C(=O)O", "note": "(centres undefined) [2-Hydroxymyristic acid]", "MALAT1 nuclear FISH intensity": "0.384 (inactive)"}, {"compound": "CNC(=O)c1cc(Oc2ccc(NC(=O)Nc3ccc(Cl)c(C(F)(F)F)c3)c(F)c2)ccn1", "MALAT1 nuclear FISH intensity": "0.489 (inactive)"}, {"compound": "C[C@H](CCC(=O)O)[C@H]1CC[C@H]2[C@@H]3[C@H](O)C[C@@H]4C[C@H](O)CC[C@]4(C)[C@H]3CC[C@]12C", "note": "[Chenodiol (Chenodeoxycholic Acid)]", "MALAT1 nuclear FISH intensity": "0.231 (inactive)"}, {"compound": "CN(C)CCCN1c2ccccc2Sc2ccc(Cl)cc21", "MALAT1 nuclear FISH intensity": "-0.171 (inactive)"}, {"compound": "CC(=O)OCC(=O)[C@@]1(O)CC[C@H]2[C@@H]3CCC4=CC(=O)CC[C@]4(C)[C@@]3(F)[C@@H](O)C[C@@]21C", "note": "[Fludrocortisone Acetate]", "MALAT1 nuclear FISH intensity": "1.96 (inactive)"}]}]}
